Consider 4 compounds from PubChem BioAssay.

Experiment [1] in a line: binders of probe aFSTL3 on microarray, primary screen, stem cell growth factor project, biochemical, small-molecule microarray, fluorescence 635/667 (AID 1064).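 Also: measures binding of the biotinylated anti-FSTL3 antibody to printed compounds.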 Conditions: higher = more signal.
The nature of experiment [2]: binders from COS7 lysate, DM2A8 probe, primary screen, torsin A project, cell lysate, small-molecule microarray, fluorescence 635/667 (AID 1065). As to conditions: higher = more signal, COS7 lysate expressing mutant human TOR1A.
Experiment [3] in a line: binders of probe aFGF2 on microarray, primary screen, stem cell growth factor project, biochemical, small-molecule microarray, fluorescence 635/667 (AID 1067).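 Also: measures binding of biotinylated aFGF2 protein to printed compounds on slides; z-score merges feature fluorescence and signal-to-noise across triplicate slides.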 As to conditions: higher = more signal.
Experiment [4] in a line: binders of probe aFGF10 on microarray, primary screen, stem cell growth factor project, biochemical, small-molecule microarray, fluorescence 635/667 (AID 1071).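 Also: score merges 667 nm spot intensity and signal to noise from triplicate slides.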 Conditions: higher = more signal.
The target in experiment [5] is Neurogenic locus notch homolog protein 2 (Homo sapiens) (UniProt Q04721). Briefly: Notch2 binders on small-molecule microarrays, primary screen, biochemical, small-molecule microarray, 635 nm fluorescence, stem cell growth factors (AID 1073). As to conditions: Notch2 binding, higher = more signal.
The target in experiment [6] is Pro-neuregulin-1, membrane-bound isoform (Homo sapiens) (UniProt Q02297). Kind of experiment: NRG1 binders on small-molecule microarrays, primary screen, psychiatric disease protein project, biochemical, small-molecule microarray, fluorescence 635/667 (AID 1075).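 Also: score combines 667 nm spot fluorescence with signal to noise.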 Conditions: NRG1 binding, 635 nm fluorescence, higher = more signal.
In experiment [7] the test system is Neuregulin-1 EGF-like domain. Briefly: binders of neuregulin-1 EGF-like domain, primary screen, biochemical, small-molecule microarray, 635 nm fluorescence (AID 1081).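 Also: binding of the protein to compounds printed on small-molecule microarray slides.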 Conditions: small-molecule microarray binding, higher = more signal.
The nature of experiment [8]: FRG1 promoter luciferase signal modulators, primary screen, FRG1 inhibition for FSHD, cell-based, C2C12 myotubes, firefly/Renilla luciferase, luminescence (AID 1084). Conditions: higher = more signal, called active from +8 up or from −8 down.
A short description of experiment [9]: binders of probe aFST on microarray, primary screen, stem cell growth factor project, biochemical, small-molecule microarray, fluorescence 635/667 (AID 1086).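 Also: score merges 667 nm fluorescence with signal-to-noise of each printed compound spot.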 Conditions: higher = more signal.
The nature of experiment [10]: binders of probe aHhip on microarray, primary screen, stem cell growth factor project, biochemical, small-molecule microarray, fluorescence 635/667 (AID 1087).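 Also: score merges spot fluorescence at 667nm with spot signal to noise ratio.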 Conditions: higher = more signal.
For experiment [11], the system named is PRMT1 (protein arginine N-methyltransferase 1). Briefly: PRMT1 binders on small-molecule microarrays, primary screen, biochemical, small-molecule microarray, 635 nm fluorescence (AID 1088).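 Also: binding of Prmt1 protein to compounds spotted on small-molecule microarray slides.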 Conditions: small-molecule microarray binding, higher = more signal.
Experiment [12] is described as follows: yeast growth modulation, basal conditions, primary screen, YJM789 clinical isolate, OD600, 24 h (AID 1089).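 Also: growth of clinical yeast isolate S. cerevisiae YJM 789 seeded 1000 cells per well; test concentration not given here.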 As to conditions: S. cerevisiae YJM789 growth, higher = more signal, called active from +8 up or from −8 down.
A short description of experiment [13]: fission yeast growth modulation, primary screen, strain 972, OD600, 24 h, no modulator (AID 1090).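 Also: basal condition with compound alone and no growth modifier present; test concentration not given here.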 Conditions: S. pombe 972 growth, higher = more signal, called active from +8 up or from −8 down.
Experiment [14] is described as follows: S. cerevisiae growth modulation with rapamycin, primary screen, strain BY4716, OD600, 96 h (AID 1091). Also: test concentration not given here. Conditions: higher = more signal, called active from +8 up or from −8 down.
Experiment [15] deals with Torsin-1A-interacting protein 2 (Homo sapiens) (UniProt Q8NFQ8). Briefly: LULL1 binders on small-molecule microarray, primary screen, cell lysate, human LULL1 lysate, 635/667 nm fluorescence (AID 1092).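 Also: probe is lysate of COS7 cells overexpressing human LULL1; score merges per-feature 667 nm fluorescence with signal-to-noise.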 As to conditions: hLULL1 lysate binding, 635 nm fluorescence, higher = more signal.
Experiment [16] is described as follows: E. coli growth modulation, two-sided OD650, primary screen, E. coli filamentation project, strain DRC41, 24 h (AID 1093).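 Also: MC1000 strain lacking acrAB efflux and sulA so SOS filamentation is blocked; test concentration not given here.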 As to conditions: OD650, 24 h, higher = more signal, called active from +8 up or from −8 down.
Experiment [17] is described as follows: small-molecule microarray binders of probe aLefty2, primary screen, biochemical, biotinylated probe, 635/667 nm fluorescence (AID 1094).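 Also: score merges spot fluorescence near 667 nm with spot signal-to-noise ratio.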 As to conditions: higher = more signal.
In experiment [18] the test system is Noggin (protein binding on small-molecule microarray). Kind of experiment: Noggin binders on small-molecule microarray, primary screen, biochemical, 635/667 nm fluorescence (AID 1095).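 Also: score merges 667 nm feature fluorescence with signal to noise over triplicate slides.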 As to conditions: 635 nm fluorescence, higher = more signal.
Experiment [19] concerns the target Neurogenic locus notch homolog protein 3 (Homo sapiens) (UniProt Q9UM47). Briefly: NOTCH3 binders on small-molecule microarray, primary screen, biochemical, 635/667 nm fluorescence (AID 1096). As to conditions: NOTCH3 binding, 635 nm fluorescence, higher = more signal.
Experiment [20] in a line: small-molecule microarray binders of probe aEGFR, primary screen, biochemical, biotinylated probe, 635/667 nm fluorescence (AID 1097).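 Also: probe is a biotinylated anti-EGFR antibody binding compounds printed on slides; score combines fluorescence near 667 nm and signal to noise of each spot.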 As to conditions: higher = more signal.

Several values for one entry are separate records, joined by “and”; a condition that tells them apart may be missing. Identical values can stand only once. Activity calls are given as the source filed them.

Sequence of Neurogenic locus notch homolog protein 3 (Homo sapiens) (Q9UM47 whole entry, looked up): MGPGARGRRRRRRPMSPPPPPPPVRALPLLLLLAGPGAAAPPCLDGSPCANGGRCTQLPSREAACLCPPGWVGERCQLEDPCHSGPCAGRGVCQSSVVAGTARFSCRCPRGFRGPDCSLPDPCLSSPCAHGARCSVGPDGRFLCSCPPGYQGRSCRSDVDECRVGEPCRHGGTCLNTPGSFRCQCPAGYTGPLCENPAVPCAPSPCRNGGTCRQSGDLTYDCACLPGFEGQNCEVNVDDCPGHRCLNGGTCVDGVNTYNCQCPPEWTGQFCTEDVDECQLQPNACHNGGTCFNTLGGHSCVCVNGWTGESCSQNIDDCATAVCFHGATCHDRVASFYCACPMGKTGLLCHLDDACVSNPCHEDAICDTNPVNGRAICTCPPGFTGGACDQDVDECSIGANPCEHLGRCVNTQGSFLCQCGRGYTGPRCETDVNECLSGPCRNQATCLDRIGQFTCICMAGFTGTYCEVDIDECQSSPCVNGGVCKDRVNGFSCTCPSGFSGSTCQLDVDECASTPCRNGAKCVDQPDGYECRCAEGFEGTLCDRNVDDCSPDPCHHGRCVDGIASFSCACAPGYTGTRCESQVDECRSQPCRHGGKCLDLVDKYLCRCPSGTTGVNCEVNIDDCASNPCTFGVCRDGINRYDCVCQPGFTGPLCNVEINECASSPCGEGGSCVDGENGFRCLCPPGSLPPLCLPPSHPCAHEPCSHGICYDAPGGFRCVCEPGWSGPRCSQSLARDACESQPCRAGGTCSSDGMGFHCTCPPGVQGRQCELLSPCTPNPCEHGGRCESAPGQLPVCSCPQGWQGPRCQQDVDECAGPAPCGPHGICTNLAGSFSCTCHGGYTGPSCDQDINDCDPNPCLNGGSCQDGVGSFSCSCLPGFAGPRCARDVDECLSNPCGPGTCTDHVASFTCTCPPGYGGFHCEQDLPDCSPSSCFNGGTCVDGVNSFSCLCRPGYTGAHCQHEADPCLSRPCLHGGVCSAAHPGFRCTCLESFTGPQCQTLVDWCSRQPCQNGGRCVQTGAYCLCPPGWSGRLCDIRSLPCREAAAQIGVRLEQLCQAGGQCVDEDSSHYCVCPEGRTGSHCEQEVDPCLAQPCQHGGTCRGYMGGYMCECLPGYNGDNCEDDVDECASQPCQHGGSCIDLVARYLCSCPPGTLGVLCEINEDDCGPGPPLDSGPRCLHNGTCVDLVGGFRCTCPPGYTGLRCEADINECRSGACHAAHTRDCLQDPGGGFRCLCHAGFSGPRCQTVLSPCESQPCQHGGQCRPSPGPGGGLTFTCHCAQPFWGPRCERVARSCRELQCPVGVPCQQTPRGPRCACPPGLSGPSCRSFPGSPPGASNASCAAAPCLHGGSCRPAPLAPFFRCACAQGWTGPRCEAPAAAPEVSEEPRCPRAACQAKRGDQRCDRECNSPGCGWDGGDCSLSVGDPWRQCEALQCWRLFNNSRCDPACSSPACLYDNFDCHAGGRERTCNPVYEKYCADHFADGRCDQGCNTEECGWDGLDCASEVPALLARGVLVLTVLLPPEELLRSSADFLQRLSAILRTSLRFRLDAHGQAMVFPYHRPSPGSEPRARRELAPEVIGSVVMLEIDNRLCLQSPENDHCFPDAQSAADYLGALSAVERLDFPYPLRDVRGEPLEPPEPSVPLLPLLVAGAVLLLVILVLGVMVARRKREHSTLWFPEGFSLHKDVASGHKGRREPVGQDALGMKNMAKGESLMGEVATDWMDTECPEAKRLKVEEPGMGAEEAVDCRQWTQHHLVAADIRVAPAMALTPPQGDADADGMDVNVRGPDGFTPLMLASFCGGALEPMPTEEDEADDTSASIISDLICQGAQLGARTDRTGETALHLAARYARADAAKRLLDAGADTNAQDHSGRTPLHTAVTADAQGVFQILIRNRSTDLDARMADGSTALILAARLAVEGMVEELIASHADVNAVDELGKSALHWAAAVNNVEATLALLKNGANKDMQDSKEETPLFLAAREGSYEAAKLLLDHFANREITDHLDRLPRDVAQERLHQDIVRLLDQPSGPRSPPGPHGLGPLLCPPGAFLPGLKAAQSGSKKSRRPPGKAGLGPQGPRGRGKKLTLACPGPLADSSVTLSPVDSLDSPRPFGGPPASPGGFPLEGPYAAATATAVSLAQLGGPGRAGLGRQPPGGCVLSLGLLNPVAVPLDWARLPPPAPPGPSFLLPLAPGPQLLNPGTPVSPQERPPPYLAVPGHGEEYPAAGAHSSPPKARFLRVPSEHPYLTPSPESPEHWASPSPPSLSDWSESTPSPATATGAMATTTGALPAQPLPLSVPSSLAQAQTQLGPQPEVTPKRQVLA
Sequence of Torsin-1A-interacting protein 2 (Homo sapiens) (Q8NFQ8 whole entry, looked up): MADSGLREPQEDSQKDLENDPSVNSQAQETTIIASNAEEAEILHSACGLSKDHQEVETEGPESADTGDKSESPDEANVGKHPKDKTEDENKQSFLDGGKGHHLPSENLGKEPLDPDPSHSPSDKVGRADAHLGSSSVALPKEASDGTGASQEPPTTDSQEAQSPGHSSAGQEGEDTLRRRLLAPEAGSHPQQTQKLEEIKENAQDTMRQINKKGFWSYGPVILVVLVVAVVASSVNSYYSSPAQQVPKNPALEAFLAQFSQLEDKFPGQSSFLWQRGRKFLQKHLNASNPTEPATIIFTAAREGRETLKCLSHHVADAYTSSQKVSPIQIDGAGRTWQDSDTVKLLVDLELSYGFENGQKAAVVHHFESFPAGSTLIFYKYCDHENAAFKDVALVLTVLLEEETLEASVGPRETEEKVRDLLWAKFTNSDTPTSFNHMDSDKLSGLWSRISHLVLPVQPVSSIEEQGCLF
Sequence of Pro-neuregulin-1, membrane-bound isoform (Homo sapiens) (Q02297 whole entry, looked up, the tested form may be a part, canonical isoform): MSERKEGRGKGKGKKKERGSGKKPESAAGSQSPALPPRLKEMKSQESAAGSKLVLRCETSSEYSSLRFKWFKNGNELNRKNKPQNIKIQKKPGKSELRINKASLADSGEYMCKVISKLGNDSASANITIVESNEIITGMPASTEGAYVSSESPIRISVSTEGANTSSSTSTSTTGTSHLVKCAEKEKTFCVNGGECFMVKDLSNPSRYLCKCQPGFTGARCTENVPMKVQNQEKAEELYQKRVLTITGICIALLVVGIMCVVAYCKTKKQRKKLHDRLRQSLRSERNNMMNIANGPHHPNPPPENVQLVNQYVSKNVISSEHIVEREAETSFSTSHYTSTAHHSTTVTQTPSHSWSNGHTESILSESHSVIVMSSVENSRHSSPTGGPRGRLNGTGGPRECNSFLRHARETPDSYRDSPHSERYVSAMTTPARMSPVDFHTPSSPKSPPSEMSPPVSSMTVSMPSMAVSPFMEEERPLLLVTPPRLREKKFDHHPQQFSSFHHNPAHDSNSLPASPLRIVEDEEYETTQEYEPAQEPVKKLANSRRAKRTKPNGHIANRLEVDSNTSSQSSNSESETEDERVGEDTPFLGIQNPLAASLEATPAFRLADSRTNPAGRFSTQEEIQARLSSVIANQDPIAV

For the compound `C=CCN(C(=O)C1N(c2c(Cl)cccc2CO)C(=O)C2C(C(=O)O)C3C=CC21O3)c1ccc(OC)cc1` (stereo not given), the composite z-score in experiment [1] was 0.778 and 0.859; in experiment [2], -1.57 and -1.33; in experiment [3], -0.119 and -0.252; in [4] it was -0.653 and -1.76; in [5], -1.09 and -1.92; in [6] it was -0.515 and -0.497. The composite z-score in experiment [7] is 0.507 and -0.579; in experiment [9], -0.826 and -0.934; in experiment [10], -0.283 and -0.517; in experiment [11], -0.406 and -0.949; in experiment [15], -0.51 and -1.41; in experiment [17] it was -0.652 and -0.252. Besides, the composite z-score in experiment [18] is -1.05 and -1.85; in experiment [19], -0.306 and -0.737; in [20], -0.327 and -0.236. Moreover, the z-score in experiment [8] is 1.48 (inactive) and -1.39 (inactive); in [12] it was 0.188 (inactive) and -1.76 (inactive); in [13] it was 0.0331 (inactive) and -1.23 (inactive); in experiment [14], -0.362 (inactive) and -0.691 (inactive); in experiment [16], 1.82 (inactive) and 2.06 (inactive).

On to `CC(CO)N1C(=O)[C@@H]2C3C(=O)OCCC=C[C@H]3OC23C=CCN(CCN2CCOCC2)C(=O)[C@@H]13` (stereo not given in full), for which the composite z-score in experiment [1] is -0.316 and 0.246; in experiment [2] it was -1.28 and 0.759; in experiment [3], -0.166 and -0.085; in experiment [4], -0.376 and -0.591; in experiment [5] it was -0.0931 and 0.0406; in experiment [6], -0.256 and 1.91. Moreover, the composite z-score is 0.678 and 0.666 in [7]; 0.106 and 0.0417 in experiment [9]; -0.399 and -0.119 in [10]; -0.353 and 1.34 in experiment [11]; -0.634 and 3.22 in experiment [15]; -0.186 and 0.166 in experiment [17]. Moreover, the composite z-score in experiment [18] is -0.0409 and 0.0947; in [19] it was 0.331 and 0.465; in experiment [20], -0.207 and -0.0046. Further, the z-score in experiment [8] is 0.12 (inactive) and 0.497 (inactive); in experiment [12] it was 0.517 (inactive) and -1.32 (inactive); in [13] it was -0.0581 (inactive) and -1.22 (inactive); in [14] it was 0.565 (inactive) and -0.233 (inactive); in [16] it was -0.381 (inactive) and -0.16 (inactive).

For the compound `CO[C@@H]1COC(=O)CC=C[C@H](C)[C@@H](NS(=O)(=O)c2ccc(C)cc2)COC(=O)CC=C[C@@H]1C`, the composite z-score was -0.226 and -0.425 in experiment [1]; 0.711 and 1.44 in [2]; -0.234 and -0.127 in experiment [3]; 0.433 and -0.153 in [4]; 0.671 and -0.333 in [5]; 0.0292 and -0.476 in experiment [6]. Besides, the composite z-score was 0.628 and 0.956 in experiment [7]; 0.0151 and 0.106 in [9]; 0.113 and -0.0391 in [10]; 1.16 and 1.54 in [11]; 0.633 and -0.853 in [15]; -0.0785 and -0.186 in [17]. The composite z-score was 1.27 and 1.31 in experiment [18]; 0.634 and 0.525 in experiment [19]; -0.115 and 0.0097 in experiment [20]. Besides, the z-score in experiment [8] was 0.994 (inactive) and 0.445 (inactive); in experiment [12], 0.403 (inactive) and -0.552 (inactive); in experiment [13], -0.733 (inactive) and -0.194 (inactive); in experiment [14], 0.62 (inactive) and -1.52 (inactive); in [16], 0.56 (inactive) and 0.132 (inactive).

Turning to `C=CCN(CCCCC)C(=O)C(c1cccs1)N(C(=O)/C=C\C(=O)O)c1c(Cl)cccc1CO` (stereo not given), the composite z-score is 0.0175 and 0.264 in [1]; -0.764 and -0.654 in experiment [2]; -0.21 and -0.122 in experiment [3]; -1.57 and -1.12 in experiment [4]; -2.35 and -1.74 in experiment [5]; 1.12 and -0.954 in experiment [6]. The composite z-score was 0.683 and 0.526 in experiment [7]; -0.655 and -1.1 in experiment [9]; -0.128 and -0.323 in experiment [10]; -0.399 and -0.874 in experiment [11]; 2.54 and 0.687 in [15]; 0.0503 and -0.151 in [17]. Further, the composite z-score is -2.9 and -1.86 in [18]; -0.864 and -1.23 in experiment [19]; -0.348 and -0.216 in experiment [20]. Moreover, the z-score in [8] is -0.383 (inactive) and 0.395 (inactive); in experiment [12], 0.0767 (inactive) and -0.389 (inactive); in [13], -0.186 (inactive) and -0.149 (inactive); in experiment [14], -0.288 (inactive) and -0.446 (inactive); in [16] it was -0.422 (inactive) and -0.448 (inactive).
